Laboratory results reported in PubChem BioAssay AID1259312 (Keith Lab, Institute of Cancer Science, University of …, 2017).
In all, about 4,500 compounds went through this assay and about 200 (4.4%) were called active. The sample holds actives, similar compounds and a random draw of the others, so the mix is not that of the screen.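 How the source made its calls: active means cell survival measured by absorbance rises more than 2.5-fold over infected cells without compound; inactive means the rest.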

assay: survival after telomere uncapping, modulators, primary screen, cell-based (AID 1259312); conditions: HCT116 + Ad-hTR-mut, MTT, 5 d; at 10 µM, stronger effect = higher value;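 further: virus expresses mutant telomerase RNA that uncaps telomeres and kills cells; compound added 2 days after infection so exposure lasts 3 days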

| SMILES | fold change |
| --- | --- |
| O=C(O)c1ccn[nH]1 | 3.42 (active) |
| Nc1ccc(Cn2ccnc2)cc1 | -1.06 (inactive) |
| COC(=O)C1=C(C)OC(N)=C(C#N)C1c1cccs1 (centres undefined) | -1.65 (inactive) |
| CCCCC(CC)C(=O)NC(C)(C)C (centres undefined) | 1.34 (inactive) |
| CCCc1cc(=O)oc2cc(O)cc(O)c12 | 1.04 (inactive) |
| CN1C(=O)COc2ccc(S(=O)(=O)N3CCOCC3)cc21 | -1.01 (inactive) |
| O=C(O)CN1C(=O)C(=O)c2cc(Br)ccc21 | -1.45 (inactive) |
| CCOC(=O)C1CCN(C(=O)N2CCOCC2)CC1 | -1.12 (inactive) |
| C1=NC(Cc2cccc3ccccc23)NC1 (centres undefined) | 4.23 (active) |
| CC(C)CC(=O)NC1CCCCCC1 | -1.5 (inactive) |
| N#CCS/C(SCC(=O)c1ccc2c(c1)OCO2)=C(/C#N)C(=O)c1ccc2c(c1)OCO2 | 2.84 (active) |
| COc1cccc2c(C)nc(N=C(N)N)nc12 | 1.65 (inactive) |
| COc1ccc(S(=O)(=O)NC2CCCCCC2)cc1 | 3.33 (active) |
| CC(Sc1nnc(Cc2ccccc2)n1C1CCCCC1)c1nc(N)nc(N2CCCc3ccccc32)n1 (centres undefined) | -1.7 (inactive) |
| S=c1n(CN2CCOCC2)nnn1C1CCCCC1 | 1.01 (inactive) |
| Cc1ccc(-c2c(C#N)c(N)nc3c2CCCCC3)s1 | -2.73 (inactive) |
| N#CC1=C(N)C(C#N)(C#N)[C@@H](c2cccc(Br)c2)[C@@H]2CN(Cc3ccccc3)CC=C12 | 1.73 (inactive) |
| O=c1[nH]c(=O)n(-c2ccccc2)c(O)c1/C=C1\C=Nc2ccccc21 | inactive |
| [O-][n+]1onc(N=Nc2no[n+]([O-])c2-c2ccccc2)c1-c1ccccc1 | 2.99 (active) |
| O=C(CSc1nc2ccccc2nc1SCC(=O)N1CCCCC1)N1CCCCC1 | -1.94 (inactive) |
| CCOc1ccc(-n2c(C)cc(C(=S)N3CCOCC3)c2C)cc1 | -3.28 (inactive) |
| CCCSc1nnc(-c2ccc(Cl)cc2Cl)o1 | 2.03 (inactive) |

| SMILES | fold change |
| --- | --- |
| CCOC(=O)c1cnn2cc(-c3[nH]ncc3[N+](=O)[O-])cnc12 | -1.64 (inactive) |
| Clc1ccc(CSc2nnc(-c3cccc(Br)c3)o2)c(Cl)c1 | 2.77 (active) |
| Cc1cc(C)n(C(=O)c2nn(C)cc2[N+](=O)[O-])n1 | 1.61 (inactive) |
| CCNCCNc1ccc([N+](=O)[O-])cc1Cl | 1.86 (inactive) |
| OCc1ccc(O)c2ncccc12 | -7.69 (inactive) |
| N#Cc1c(N)sc2c1CCCCC2 | 3 (active) |
| Clc1nc2ccccc2cc1C=Nc1ccc(Br)cc1 | 3.97 (active) |
| c1ccc(-c2csc(N3CCN(C(c4ccccc4)c4ccccc4)CC3)n2)cc1 | 1.15 (inactive) |
| O=S(=O)(c1ccc2ccccc2c1)N1CCc2ccccc21 | 1 (inactive) |
| Cc1ccc2[nH]c3nc4ccccc4nc3c2c1 | -1.34 (inactive) |
| O=c1c2ccc(Cl)c3c(Cl)ccc(c32)c2nc3ccccc3n12 | -2.06 (inactive) |
| CC1Oc2ccc(S(=O)(=O)NCCCn3ccnc3)cc2NC1=O (centres undefined) | 1.47 (inactive) |
| Cn1cccc1/C=C1/C(=O)ON=C1c1ccccc1 | -2.3 (inactive) |
| CNS(=O)(=O)c1ccc(N)cc1 | 1.14 (inactive) |
| CC1CCCN(S(=O)(=O)c2ccc(Cl)cc2)C1 (centres undefined) | 5.69 (active) |
| NC(CCCC(N)C(=O)O)C(=O)O (centres undefined) | -1.27 (inactive) |
| O=C1CN(C(=O)Cn2c(=O)oc3ccccc32)c2ccccc2N1 | -1.03 (inactive) |
| COC1OC(COC(c2ccccc2)(c2ccccc2)c2ccccc2)C(O)C(O)C1O (centres undefined) | 2.72 (active) |
| COCCCNS(=O)(=O)c1cc(Cl)ccc1Cl | -1.38 (inactive) |
| c1ccc(-c2nonc2N=Nc2nonc2-c2ccccc2)cc1 | -1.26 (inactive) |
| Cc1ccc(C)n1-c1ccc(NC2CCCC2)c([N+](=O)[O-])c1 | -1.34 (inactive) |
| O=C(CC(C(=O)O)n1ccnc1)c1ccc(C2CCCCC2)cc1 (centres undefined) | 2.74 (active) |

| SMILES | fold change |
| --- | --- |
| CC(=O)Nc1nonc1NC(=O)C(F)(F)F | -1.07 (inactive) |
| Fc1ccc(-c2nc3sc(-c4ccc(F)cc4)nc3s2)cc1 | -2.41 (inactive) |
| COc1ccc(S(=O)(=O)N2CC(C)CC(C)C2)cc1 (centres undefined) | 3.34 (active) |
| Cc1[nH]nc2c1C1(CCOCC1)C(C#N)=C(N)O2 | -1.27 (inactive) |
| CC(C)(C)c1ccc(-c2nn(CN3CCC(c4ccccc4)C3)c(=S)n2-c2ccccc2)cc1 (centres undefined) | -1.84 (inactive) |
| Cc1ccc2c(c1)c1c3n2CCN(c2nc(-c4ccc(Cl)cc4)cs2)C3CCC1 (centres undefined) | 1.42 (inactive) |
| N#CC1=C(N)OC2=C(C(=O)CCC2)C1c1ccc(Br)s1 (centres undefined) | -1.06 (inactive) |
| NNc1cc(Cl)ccc1[N+](=O)[O-] | 3.68 (active) |
| O=[N+]([O-])c1ccc(Sc2nnnn2-c2ccccc2)c2cccnc12 | -73.2 (inactive) |
| Cn1c(-c2ccc(Cl)cc2Cl)n[nH]c1=S | 2.57 (active) |
| Nc1nc(SCCCOc2ccccc2)n[nH]1 | 1.24 (inactive) |
| O=[N+]([O-])c1ccc2c(c1)Cc1cc([N+](=O)[O-])ccc1-2 | -1.19 (inactive) |
| O=C(Cc1cccs1)NCCN1CCOCC1 | -1.05 (inactive) |
| CC(CC(=O)O)n1ccnc1 (centres undefined) | 1.78 (inactive) |
| CS(=O)(=O)Nc1ccc2c3c(cccc13)CC2 | 2.67 (active) |
| CCSc1ccc(Sc2ccc(SCC)s2)s1 | -1.05 (inactive) |
| O=S(=O)(Nc1ccc(Br)cc1)c1ccccc1 | 2.66 (active) |
| Cn1nccc1C(=O)Nc1nc2ccccc2s1 | -1.5 (inactive) |
| CC(C)(C)c1[nH]nc2c1C(c1ccc(F)cc1)C(C#N)=C(N)O2 (centres undefined) | 1.28 (inactive) |
| Cc1ccc(S(=O)(=O)NC2CCCC2)cc1 | -1.31 (inactive) |
| COC(=O)c1nonc1N | -1.05 (inactive) |
| OCC1OC(OC2OC(CO)C(O)C(O)C2O)C(O)C(O)C1O (centres undefined) | -1.63 (inactive) |

| SMILES | fold change |
| --- | --- |
| O=S(=O)(O)c1ccc(-c2nnc(-c3ccccn3)nc2-c2ccc(S(=O)(=O)O)o2)o1 | -1.16 (inactive) |
| CC1CC2=C(C(=O)O1)C(c1cccs1)C(C#N)=C(N)O2 (centres undefined) | 2.62 (active) |
| Nc1ncnc2c1ncn2[C@H]1C[C@H](O)[C@@H](COP(=O)(O)O)O1 | -1.8 (inactive) |
| CCNC(=S)Nc1ccc(Br)cc1 | -2.77 (inactive) |
| O=C(COc1cccc2ccccc12)N1CCc2ccccc21 | -1.51 (inactive) |
| CC(=O)c1c(O)c(C)c(O)c2c1OC1=CC(=O)C(C(C)=O)C(=O)[C@@]12C (some centres undefined) | -1.06 (inactive) |
| S=C(Nc1ccccc1)N1CCCCC1 | -1.66 (inactive) |
| CC1NC(=O)N(C(C)(C)C)C(=O)C1Cl (centres undefined) | 3.94 (active) |
| O=[N+]([O-])c1cc(Br)cc(C=Nc2ccc(I)cc2)c1O | inactive |
| O=C(NC1(C(=O)O)CCc2ccccc2C1)OCC1c2ccccc2-c2ccccc21 (centres undefined) | -1.79 (inactive) |
| COc1cc(NS(=O)(=O)c2ccc(N)cc2)nc(OC)n1 | 3.06 (active) |
| c1ccc(-c2nc(SCc3ccon3)[nH]c2-c2ccccc2)cc1 | -1.7 (inactive) |
| Brc1csc(-c2cc(Br)cs2)c1 | -1.44 (inactive) |
| O=C(CCCc1c[nH]c2ccccc12)NCCSc1ccccc1 | -1.53 (inactive) |
| Cn1c(=O)n(C)c2cc(CN3C(=O)c4ccccc4C3=O)ccc21 | 1.01 (inactive) |
| N#Cc1sc2nc3c(cc2c1N)CCCC3 | 1.19 (inactive) |
| O=C(Nc1ccccc1)Nc1snnc1C(=O)O | 4.77 (active) |
| Cc1ccc(C2C3=C(CC(C)(C)CC3=O)OC3=C2C(=O)CC(C)(C)C3)s1 | -5.64 (inactive) |
| O=c1cc(-c2ccc(O)c(O)c2)oc2cc(OC3OC(CO)C(O)C(O)C3O)cc(O)c12 (centres undefined) | -1.76 (inactive) |
| Cc1cc(C)nc(/N=C(/N)Nc2ccc(C)c([N+](=O)[O-])c2)n1 | -1.56 (inactive) |
| Clc1[nH]nc2ccccc12 | 1.09 (inactive) |
| O=c1oc(-c2cccs2)nc2cc([N+](=O)[O-])ccc12 | 1.07 (inactive) |

| SMILES | fold change |
| --- | --- |
| O=C(O)CC1CCCCO1 (centres undefined) | -1.75 (inactive) |
| COC1OC(C)C(OCc2ccccc2)C(O)C1O (centres undefined) | 1.93 (inactive) |
| O=C(c1ccc2[nH]c(=O)oc2c1)c1ccc2[nH]c(=O)oc2c1 | 1.41 (inactive) |
| COC1OC2COC(c3ccccc3)OC2C(O)C1O (centres undefined) | 3.25 (active) |
| COc1ccc(S(=O)(=O)N2CCN(C)CC2)cc1 | -1.28 (inactive) |
| NCc1cc(C(F)(F)F)cc(C(F)(F)F)c1 | -1.11 (inactive) |
| Cc1cc(-c2ccco2)c(C#N)c(SCC(=O)C(F)(F)F)n1 | 1.03 (inactive) |
| N#CC1=C(N)Oc2ccc(N)cc2C12C(=O)Nc1ccccc12 (centres undefined) | 2.67 (active) |
| Cc1ccc(C)n1-c1sc2c(c1C(=O)O)CCCC2 | -1.1 (inactive) |
| CCOC(=O)c1c(NC(=O)c2cccs2)sc2c1CCCCC2 | 1.37 (inactive) |
| NNC(=O)c1cccc(C(=O)NN)n1 | 2.7 (active) |
| C=CCn1c(-c2ccc(OC)cc2)n[nH]c1=S | -2.14 (inactive) |
| CCS(=O)(=O)c1ccsc1S(=O)(=O)CC | -1.28 (inactive) |
| N#CC1=C(N)Oc2[nH]c(=O)[nH]c(=O)c2C1c1cccnc1 (centres undefined) | 1.23 (inactive) |
| COc1cc(C(c2ccccc2)(c2ccccc2)c2ccccc2)cc2c1NC(C)(C)C=C2C | 2.23 (inactive) |
| CC1(C)CC(NS(=O)(=O)c2ccccc2)CC(C)(C)N1 | -1.13 (inactive) |
| N#CC1(C#N)C(c2ccc(O)cc2)C(C(=O)c2ccccc2)N2c3ccccc3C=CC21 (centres undefined) | 1.02 (inactive) |
| S=c1[nH]ccn1-c1ccccc1 | 1.02 (inactive) |
| Oc1c(Br)cc(Br)cc1C=Nc1cc(Cl)ccc1Cl | inactive |
| COC(=O)c1ccc(=O)oc1 | -1.06 (inactive) |
| O=C1CCCN1c1ccc([N+](=O)[O-])cc1 | 4.37 (active) |
